We go through 40 compounds from PubChem BioAssay.

The nature of one assay: MRP1 drug-resistance reversers in H69AR cells – cell-based, doxorubicin co-treatment, pilot screen (AID 601). To be noted: H69AR cells + 2 uM doxorubicin, CellTiter-Glo, 72 h; measured here: viability with 2 uM doxorubicin; at 10 µM; stronger effect = lower value.
Turning to `CCOC(=O)C1CCN(c2c(NC3CCCCCCC3)c(=O)c2=O)CC1`, the viability came to 71%.

Regarding `Cc1nc(NC2=NCN(CCN3CCOCC3)CN2)nc2c(C)cccc12`, the viability is 108%.

`CCN(CC)C(=O)c1sc2nc(-c3cccs3)cc(-c3cccs3)c2c1N`: the viability was 84.5%.

For `O=C(O)C1CCCN1c1ncnc2c1oc1ccccc12` (stereo not given), the viability turned out to be 99.4%.

Consider `CCOc1cccc(Oc2ccc(C(F)(F)F)cn2)c1`, for which the viability is 93.3%.

Turning to `CCOC(=O)N1CCN(Cc2ccccc2F)CC1`, the viability turned out to be 87.2%.

Turning to `CCCS(=O)(=O)C(=C1Nc2ccccc2N1)S(=O)(=O)CCC`, the viability is 89.8%.

Turning to `O=C(NCCSCc1ccco1)Nc1cccc(Cl)c1`, the viability came to 84.2%.

On to `O=C1C2C3C=CC(C3=C3CCCCC3)C2C(=O)N1c1ccccc1` (stereo not given), for which the viability was determined as 94.7%.

For `OC1(c2cccc(C(F)(F)F)c2)CCNCC1`, the viability is 86.2%.

Turning to `CCOc1ccc2[nH]cc(C(=O)N3CCN(CC)CC3)c(=O)c2c1`, the viability is 104%.

Regarding `O=C(NC1CCCCCC1)C1CCCN(S(=O)(=O)c2cccs2)C1` (stereo not given), the viability is 87.8%.

Consider `O=C(CSc1nnnn1C1CCCC1)N1CCN(C(=O)c2ccco2)CC1`, for which the viability worked out at 103%.

For `O=S(=O)(c1ccc(S(=O)(=O)N(Cc2ccco2)Cc2ccccc2Cl)cc1)N1CCCC1`, the viability turned out to be 64.2%.

Consider `CN(C)S(=O)(=O)c1ccc(S(=O)(=O)N(Cc2ccco2)Cc2ccccc2Cl)cc1`, for which the viability is 88.2%.

Turning to `O=C(Nc1cccc2ncccc12)c1ccc2c(c1)OCCO2`, the viability was found to be 92.1%.

Consider `Cc1cc(C)n(C(=O)CCCCCC(=O)n2nc(C)cc2C)n1`, for which the viability worked out at 94.5%.

On to `O=c1c[n+]([O-])c2ccccc2n1OCc1ccccn1`, for which the viability was 92.7%.

Turning to `O=C(CN(c1ccccc1)S(=O)(=O)c1ccccc1)N1CCN(Cc2ccc3c(c2)OCO3)CC1`, the viability amounted to 91.8%.

Regarding `N#CC(C(=O)Nc1ccc(Cl)c(Cl)c1)=C1Nc2ccccc2N1`, the viability turned out to be 24.3%.

`CCCc1cc(=O)n2[nH]cnc2n1`: the viability worked out at 96.6%.

Regarding `COc1ccc(-c2noc(-c3ccccc3C(=O)Nc3cccnc3)n2)cc1`, the viability came to 73.3%.

In the case of `COc1ccccc1-n1c(SCC(=O)Nc2ccc3c(c2)OCO3)nc2c(c1=O)SCC2`, the viability stood at 86.7%.

Take `N#CC1=C(N)N(c2ccccc2)C(c2ccco2)C1(C#N)C#N` (stereo not given): the viability is 86.4%.

On to `O=C(N1CCN(c2ccccc2F)CC1)C12CC3CC(CC(C3)C1)C2`, for which the viability turned out to be 98.7%.

On to `COc1ccc(C2C(C(C)=O)=C(O)C(=O)N2C)c(OC)c1` (stereo not given), for which the viability came to 91.7%.

In the case of `O=C(CN1C(=O)CCSc2ccccc21)Nc1ccc2c(c1)OCO2`, the viability came to 103%.

For `COc1cccc(C(=O)Nc2ccc(NC(C)=O)cn2)c1`, the viability stood at 93.2%.

On to `COC(=O)c1cc(Oc2ccc(C(=O)OC)cc2N)cc(C(=O)OC)c1`, for which the viability amounted to 99.2%.

In the case of `CCOC(=O)c1sc2nc(SCC#N)n(CCCN3CCCC3=O)c(=O)c2c1C`, the viability was found to be 84%.

With `Nc1c(C(=O)NCc2ccco2)nnn1Cc1ccccc1`, the viability stood at 95.1%.

For the compound `Cc1ccc(N2C(N)=NC(N)=NC23CCCC3)c(C)c1`, the viability turned out to be 85%.

As for `CCCCc1ccc(NC(=O)COCC)cc1`, the viability worked out at 85.9%.

As to `Cc1ccc2nc(SC(C)C(=O)N3CCCC3)[nH]c2c1` (stereo not given), the viability was found to be 91.6%.

For `CN(C)c1cccc(C(=O)OCC(=O)NCc2ccco2)c1`, the viability is 78.6%.

For the compound `CCN(CC)CCOC(=O)c1cccc(OC)c1`, the viability worked out at 94.4%.

For `COc1ccc(NC(=O)CCNC(=O)Cn2ccc3ccccc3c2=O)c(OC)c1`, the viability turned out to be 88.1%.

Consider `COc1ccc(CCNc2oc(-c3ccccc3OC)nc2C#N)cc1`, for which the viability stood at 94.8%.

With `Fc1ccc(-c2cnc[nH]2)cc1`, the viability came to 90.4%.

Regarding `Cc1cc(NC(=O)CSc2nnc(C3CC3)n2C)no1`, the viability worked out at 100%.

The assay is the same for the next values; noted with them: H69AR cells, CellTiter-Glo, 72 h; compound alone cytotoxicity; at 10 µM.
In the case of `CCOC(=O)C1CCN(c2c(NC3CCCCCCC3)c(=O)c2=O)CC1`, the viability came to 79.7%.

For the compound `Cc1nc(NC2=NCN(CCN3CCOCC3)CN2)nc2c(C)cccc12`, the viability came out at 95.2%.

On to `CCN(CC)C(=O)c1sc2nc(-c3cccs3)cc(-c3cccs3)c2c1N`, for which the viability came out at 71.8%.

Turning to `O=C(O)C1CCCN1c1ncnc2c1oc1ccccc12` (stereo not given), the viability is 92.3%.

For `CCOc1cccc(Oc2ccc(C(F)(F)F)cn2)c1`, the viability was found to be 99.9%.

`CCOC(=O)N1CCN(Cc2ccccc2F)CC1`: the viability was determined as 85%.

In the case of `CCCS(=O)(=O)C(=C1Nc2ccccc2N1)S(=O)(=O)CCC`, the viability was determined as 103%.

As to `O=C(NCCSCc1ccco1)Nc1cccc(Cl)c1`, the viability was determined as 86.3%.

In the case of `O=C1C2C3C=CC(C3=C3CCCCC3)C2C(=O)N1c1ccccc1` (stereo not given), the viability is 95.8%.

As for `OC1(c2cccc(C(F)(F)F)c2)CCNCC1`, the viability came out at 90.8%.

On to `CCOc1ccc2[nH]cc(C(=O)N3CCN(CC)CC3)c(=O)c2c1`, for which the viability turned out to be 89.6%.

On to `O=C(NC1CCCCCC1)C1CCCN(S(=O)(=O)c2cccs2)C1` (stereo not given), for which the viability was determined as 105%.

Take `O=C(CSc1nnnn1C1CCCC1)N1CCN(C(=O)c2ccco2)CC1`: the viability amounted to 105%.

As for `O=S(=O)(c1ccc(S(=O)(=O)N(Cc2ccco2)Cc2ccccc2Cl)cc1)N1CCCC1`, the viability is 76.6%.

In the case of `CN(C)S(=O)(=O)c1ccc(S(=O)(=O)N(Cc2ccco2)Cc2ccccc2Cl)cc1`, the viability is 95.8%.

For the compound `O=C(Nc1cccc2ncccc12)c1ccc2c(c1)OCCO2`, the viability came to 104%.

As for `Cc1cc(C)n(C(=O)CCCCCC(=O)n2nc(C)cc2C)n1`, the viability came out at 105%.

As to `O=c1c[n+]([O-])c2ccccc2n1OCc1ccccn1`, the viability worked out at 105%.

`O=C(CN(c1ccccc1)S(=O)(=O)c1ccccc1)N1CCN(Cc2ccc3c(c2)OCO3)CC1`: the viability amounted to 96.9%.

Take `N#CC(C(=O)Nc1ccc(Cl)c(Cl)c1)=C1Nc2ccccc2N1`: the viability came out at 13.5%.

As for `CCCc1cc(=O)n2[nH]cnc2n1`, the viability worked out at 100%.

`COc1ccc(-c2noc(-c3ccccc3C(=O)Nc3cccnc3)n2)cc1`: the viability worked out at 86.5%.

In the case of `COc1ccccc1-n1c(SCC(=O)Nc2ccc3c(c2)OCO3)nc2c(c1=O)SCC2`, the viability stood at 87.4%.

In the case of `N#CC1=C(N)N(c2ccccc2)C(c2ccco2)C1(C#N)C#N` (stereo not given), the viability was found to be 85.5%.

With `O=C(N1CCN(c2ccccc2F)CC1)C12CC3CC(CC(C3)C1)C2`, the viability was 89.9%.

In the case of `COc1ccc(C2C(C(C)=O)=C(O)C(=O)N2C)c(OC)c1` (stereo not given), the viability came out at 114%.

Take `O=C(CN1C(=O)CCSc2ccccc21)Nc1ccc2c(c1)OCO2`: the viability was found to be 103%.

Regarding `COc1cccc(C(=O)Nc2ccc(NC(C)=O)cn2)c1`, the viability came to 106%.

With `COC(=O)c1cc(Oc2ccc(C(=O)OC)cc2N)cc(C(=O)OC)c1`, the viability was determined as 96.5%.

`CCOC(=O)c1sc2nc(SCC#N)n(CCCN3CCCC3=O)c(=O)c2c1C`: the viability amounted to 75.8%.

For the compound `Nc1c(C(=O)NCc2ccco2)nnn1Cc1ccccc1`, the viability worked out at 96%.

With `Cc1ccc(N2C(N)=NC(N)=NC23CCCC3)c(C)c1`, the viability turned out to be 106%.

`CCCCc1ccc(NC(=O)COCC)cc1`: the viability came to 93.1%.

For the compound `Cc1ccc2nc(SC(C)C(=O)N3CCCC3)[nH]c2c1` (stereo not given), the viability was 97.6%.

`CN(C)c1cccc(C(=O)OCC(=O)NCc2ccco2)c1`: the viability was determined as 86.2%.

In the case of `CCN(CC)CCOC(=O)c1cccc(OC)c1`, the viability came to 90.2%.

For `COc1ccc(NC(=O)CCNC(=O)Cn2ccc3ccccc3c2=O)c(OC)c1`, the viability worked out at 103%.

As to `COc1ccc(CCNc2oc(-c3ccccc3OC)nc2C#N)cc1`, the viability turned out to be 95.2%.

As for `Fc1ccc(-c2cnc[nH]2)cc1`, the viability is 96.7%.

As to `Cc1cc(NC(=O)CSc2nnc(C3CC3)n2C)no1`, the viability is 100%.
